In ChEMBL document CHEMBL3988442, “University of Dundee, Small-Polar-MMV Screening Library” (2021):
For some of these results: Entries with a potency or affinity are not part of this list.

Assays:
Parameters in all cases: scale not given: direction of the effect not stated beside the values
[1] = biological target: Protein translocase subunit SecA (Escherichia coli (strain K12)) (UniProt P10408); test: Assay to Identify E. coli SecA ATPase Inhibitors; format: functional; details: 30 µM
[2] = biological target: T1, Ubiquitin-activating enzyme e1, putative (Leishmania donovani (strain BPK282A1)) (UniProt E9BSI1); test: Leishmania donovani Ubiquitin Activating Enzyme (LdE1); format: functional; details: 30 µM
T1 sequence (whole entry): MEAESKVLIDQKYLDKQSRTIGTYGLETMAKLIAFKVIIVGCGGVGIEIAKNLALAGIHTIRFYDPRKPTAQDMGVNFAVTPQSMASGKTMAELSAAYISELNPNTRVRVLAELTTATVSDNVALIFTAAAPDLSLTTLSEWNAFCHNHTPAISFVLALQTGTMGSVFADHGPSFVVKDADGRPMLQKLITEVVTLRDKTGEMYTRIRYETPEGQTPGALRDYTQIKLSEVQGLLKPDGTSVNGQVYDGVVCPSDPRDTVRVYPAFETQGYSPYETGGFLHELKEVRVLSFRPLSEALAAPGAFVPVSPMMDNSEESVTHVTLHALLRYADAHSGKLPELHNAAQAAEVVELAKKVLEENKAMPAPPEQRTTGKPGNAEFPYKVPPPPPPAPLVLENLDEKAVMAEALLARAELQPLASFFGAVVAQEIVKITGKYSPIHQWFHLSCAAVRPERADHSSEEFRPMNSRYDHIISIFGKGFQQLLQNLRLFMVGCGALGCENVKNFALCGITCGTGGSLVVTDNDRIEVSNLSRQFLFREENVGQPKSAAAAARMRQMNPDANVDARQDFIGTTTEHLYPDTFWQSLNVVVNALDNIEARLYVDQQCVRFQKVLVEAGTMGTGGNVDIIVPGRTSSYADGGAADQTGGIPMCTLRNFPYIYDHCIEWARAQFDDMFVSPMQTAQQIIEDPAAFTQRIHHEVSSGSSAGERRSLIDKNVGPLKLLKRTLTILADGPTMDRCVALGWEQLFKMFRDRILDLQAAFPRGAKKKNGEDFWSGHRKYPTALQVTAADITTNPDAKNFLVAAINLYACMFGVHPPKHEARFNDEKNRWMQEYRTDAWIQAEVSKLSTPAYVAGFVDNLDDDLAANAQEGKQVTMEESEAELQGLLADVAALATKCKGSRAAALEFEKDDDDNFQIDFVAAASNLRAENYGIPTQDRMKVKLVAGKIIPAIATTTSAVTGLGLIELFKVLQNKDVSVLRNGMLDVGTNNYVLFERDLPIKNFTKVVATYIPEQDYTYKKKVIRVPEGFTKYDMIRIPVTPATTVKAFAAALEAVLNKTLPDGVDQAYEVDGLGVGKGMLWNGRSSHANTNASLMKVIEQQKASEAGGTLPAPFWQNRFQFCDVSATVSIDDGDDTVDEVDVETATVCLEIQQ

[3] = biological target: AMP-activated protein kinase, AMPK (Homo sapiens) (UniProt P54646+O43741+P54619+Q9UGJ0+Q9Y478+Q13131+Q9UGI9); test: AMP-dependent Kinase enzyme assay. An in vitro enzyme assay that detects ADP turnover that is directly proportional to AMPK activity. This uses naive AMPK that is activated during the assay with MK-8722; format: functional; details: 30 µM
[4] = biological target: Sialic acid-binding Ig-like lectin 9 (Homo sapiens) (UniProt Q9Y336); test: Hs-Siglec9 ALPHAscreen SOP 20170721; details: 10 µM
Sequence of Sialic acid-binding Ig-like lectin 9 (Homo sapiens) (Q9Y336 whole entry): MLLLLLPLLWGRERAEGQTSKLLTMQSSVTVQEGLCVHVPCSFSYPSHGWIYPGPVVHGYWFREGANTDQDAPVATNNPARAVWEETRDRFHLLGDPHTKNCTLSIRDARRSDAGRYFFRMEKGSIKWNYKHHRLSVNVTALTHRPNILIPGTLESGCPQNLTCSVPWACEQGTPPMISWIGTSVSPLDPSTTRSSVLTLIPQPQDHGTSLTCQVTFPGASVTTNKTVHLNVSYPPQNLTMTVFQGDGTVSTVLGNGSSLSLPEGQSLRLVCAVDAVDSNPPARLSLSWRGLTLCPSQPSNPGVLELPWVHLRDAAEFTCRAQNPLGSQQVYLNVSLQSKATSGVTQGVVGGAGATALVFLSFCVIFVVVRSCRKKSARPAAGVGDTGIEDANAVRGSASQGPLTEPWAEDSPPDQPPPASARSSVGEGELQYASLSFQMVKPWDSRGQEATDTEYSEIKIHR

Trypanosoma cruzi = test: Trypanosoma cruzi phosphomannomutase and mannose-1-phosphate guanylyltransferase assay; format: functional; details: 10 µM
[5] = biological target: T2, Arginase-2, mitochondrial (Homo sapiens) (UniProt P78540); test: in vitro enzyme assay to detect the production of urea directly proportional to the activity of Arginase II; format: functional; details: 33.3 µM; note: in the data most compounds retested in dose-response had high values
T2 sequence (whole entry): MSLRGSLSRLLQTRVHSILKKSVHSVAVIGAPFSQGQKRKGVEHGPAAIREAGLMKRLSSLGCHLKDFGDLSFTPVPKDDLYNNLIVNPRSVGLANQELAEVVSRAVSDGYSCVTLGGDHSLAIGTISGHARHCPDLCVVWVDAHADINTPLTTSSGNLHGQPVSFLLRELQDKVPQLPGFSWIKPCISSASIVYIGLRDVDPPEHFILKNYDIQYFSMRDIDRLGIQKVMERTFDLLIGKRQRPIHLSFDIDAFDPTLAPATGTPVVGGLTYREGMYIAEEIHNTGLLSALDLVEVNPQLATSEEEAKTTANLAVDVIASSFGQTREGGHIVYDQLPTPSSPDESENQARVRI

[6] = biological target: T3, Proteasome subunit beta (Trypanosoma cruzi) (UniProt O96673); test: Trypanosoma cruzi proteasome chymotrypsin-like activity (TcProtChymo) assay.; note: in the data most compounds retested in dose-response had high values; format: functional; details: 9.37 µM
T3 sequence (whole entry): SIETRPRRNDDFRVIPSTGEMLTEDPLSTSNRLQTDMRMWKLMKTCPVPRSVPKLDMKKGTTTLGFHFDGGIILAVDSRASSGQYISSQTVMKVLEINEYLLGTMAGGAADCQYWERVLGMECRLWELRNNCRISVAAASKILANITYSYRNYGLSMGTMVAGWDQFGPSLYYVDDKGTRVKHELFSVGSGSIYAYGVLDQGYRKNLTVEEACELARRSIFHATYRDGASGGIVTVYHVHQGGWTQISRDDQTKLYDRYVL

Homo sapiens = species: Homo sapiens; test: To identify inhibition of the IFN signalling (Jak-Stat) pathway via expression of an eGFP reporter gene under the control of an IFN-stimulated response element (ISRE) containing MxA promoter.; format: functional; details: 30 µM
[7] = biological target: T4, Tyrosyl-tRNA synthetase, putative (Trypanosoma cruzi (strain CL Brener)) (UniProt Q4DSP6); test: Trypanosoma cruzi tyrosyl tRNA synthetase (TcYRS) _High Tyrosine SOP; format: functional; details: 30 µM; note: in the data most compounds retested in dose-response had high values
T4 sequence (whole entry): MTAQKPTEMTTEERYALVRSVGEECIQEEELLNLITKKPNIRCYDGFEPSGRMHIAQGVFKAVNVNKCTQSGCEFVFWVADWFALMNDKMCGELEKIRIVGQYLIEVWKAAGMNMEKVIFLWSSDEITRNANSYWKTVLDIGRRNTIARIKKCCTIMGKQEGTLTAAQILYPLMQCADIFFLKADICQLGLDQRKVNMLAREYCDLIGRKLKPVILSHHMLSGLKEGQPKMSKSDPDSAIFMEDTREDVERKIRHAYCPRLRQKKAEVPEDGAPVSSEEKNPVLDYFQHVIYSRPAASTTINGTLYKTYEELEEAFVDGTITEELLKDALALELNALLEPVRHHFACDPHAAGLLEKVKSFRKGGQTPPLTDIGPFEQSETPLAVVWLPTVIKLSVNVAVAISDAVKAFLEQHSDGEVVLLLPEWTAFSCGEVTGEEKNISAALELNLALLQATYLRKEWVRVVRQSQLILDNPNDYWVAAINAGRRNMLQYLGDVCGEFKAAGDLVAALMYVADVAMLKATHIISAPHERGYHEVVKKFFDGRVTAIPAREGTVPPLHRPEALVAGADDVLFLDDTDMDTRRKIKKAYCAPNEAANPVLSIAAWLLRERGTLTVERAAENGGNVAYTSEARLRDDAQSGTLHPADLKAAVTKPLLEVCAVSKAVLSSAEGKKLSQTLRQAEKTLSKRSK

[8] = biological target: T4, Tyrosyl-tRNA synthetase, putative (Trypanosoma cruzi (strain CL Brener)); test: Trypanosoma cruzi tyrosyl tRNA synthetase (TcYRS) SOP; format: functional; details: 30 µM
[9] = biological target: Chromo domain-containing protein 1 (Saccharomyces cerevisiae (strain ATCC 204508 / S288c) (Baker's yeast)) (UniProt P32657); test: ScCHD-1 Enzyme Inhibition Assay; format: functional; details: 30 µM; note: in the data most compounds retested in dose-response had high values
Sequence of Chromo domain-containing protein 1 (Saccharomyces cerevisiae (strain ATCC 204508 / S288c) (Baker's yeast)) (P32657 whole entry, the tested form may be a part): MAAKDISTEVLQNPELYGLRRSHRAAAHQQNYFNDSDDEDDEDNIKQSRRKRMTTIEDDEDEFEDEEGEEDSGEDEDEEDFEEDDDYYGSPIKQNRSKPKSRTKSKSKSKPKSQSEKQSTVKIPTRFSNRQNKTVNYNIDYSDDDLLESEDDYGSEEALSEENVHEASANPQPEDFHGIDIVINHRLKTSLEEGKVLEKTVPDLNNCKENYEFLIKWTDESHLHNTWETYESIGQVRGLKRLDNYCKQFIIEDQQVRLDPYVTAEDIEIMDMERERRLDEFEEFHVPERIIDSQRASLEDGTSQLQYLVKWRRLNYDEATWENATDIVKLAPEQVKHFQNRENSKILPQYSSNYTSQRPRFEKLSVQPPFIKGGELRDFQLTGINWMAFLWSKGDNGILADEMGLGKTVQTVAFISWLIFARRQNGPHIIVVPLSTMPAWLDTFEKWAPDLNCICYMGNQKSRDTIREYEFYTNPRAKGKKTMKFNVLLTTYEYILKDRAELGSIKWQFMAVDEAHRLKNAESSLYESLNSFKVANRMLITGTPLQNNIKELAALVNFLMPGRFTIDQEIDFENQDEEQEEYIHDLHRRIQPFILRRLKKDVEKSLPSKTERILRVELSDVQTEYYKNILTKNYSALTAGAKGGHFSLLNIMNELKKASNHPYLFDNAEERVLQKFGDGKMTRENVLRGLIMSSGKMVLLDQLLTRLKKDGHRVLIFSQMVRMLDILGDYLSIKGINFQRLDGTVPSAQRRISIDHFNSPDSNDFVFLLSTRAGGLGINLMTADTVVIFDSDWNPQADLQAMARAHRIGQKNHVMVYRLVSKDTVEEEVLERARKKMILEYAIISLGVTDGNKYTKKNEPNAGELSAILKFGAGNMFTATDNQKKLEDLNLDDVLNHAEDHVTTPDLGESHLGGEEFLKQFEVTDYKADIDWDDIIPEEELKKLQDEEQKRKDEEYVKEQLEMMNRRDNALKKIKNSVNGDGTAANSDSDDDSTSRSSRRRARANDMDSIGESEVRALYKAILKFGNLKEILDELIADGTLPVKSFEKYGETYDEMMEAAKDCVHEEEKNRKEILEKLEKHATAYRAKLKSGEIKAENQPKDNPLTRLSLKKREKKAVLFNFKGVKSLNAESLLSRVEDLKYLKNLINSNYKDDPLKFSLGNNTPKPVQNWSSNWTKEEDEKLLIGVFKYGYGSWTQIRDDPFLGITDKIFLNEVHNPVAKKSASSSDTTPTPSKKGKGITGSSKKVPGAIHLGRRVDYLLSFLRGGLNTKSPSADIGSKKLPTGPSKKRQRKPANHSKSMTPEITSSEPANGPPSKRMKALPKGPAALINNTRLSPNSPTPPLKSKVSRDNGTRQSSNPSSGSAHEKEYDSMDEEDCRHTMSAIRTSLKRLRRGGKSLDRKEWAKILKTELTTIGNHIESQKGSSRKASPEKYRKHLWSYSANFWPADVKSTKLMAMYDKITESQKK

Sequence of Protein translocase subunit SecA (Escherichia coli (strain K12)) (P10408 whole entry): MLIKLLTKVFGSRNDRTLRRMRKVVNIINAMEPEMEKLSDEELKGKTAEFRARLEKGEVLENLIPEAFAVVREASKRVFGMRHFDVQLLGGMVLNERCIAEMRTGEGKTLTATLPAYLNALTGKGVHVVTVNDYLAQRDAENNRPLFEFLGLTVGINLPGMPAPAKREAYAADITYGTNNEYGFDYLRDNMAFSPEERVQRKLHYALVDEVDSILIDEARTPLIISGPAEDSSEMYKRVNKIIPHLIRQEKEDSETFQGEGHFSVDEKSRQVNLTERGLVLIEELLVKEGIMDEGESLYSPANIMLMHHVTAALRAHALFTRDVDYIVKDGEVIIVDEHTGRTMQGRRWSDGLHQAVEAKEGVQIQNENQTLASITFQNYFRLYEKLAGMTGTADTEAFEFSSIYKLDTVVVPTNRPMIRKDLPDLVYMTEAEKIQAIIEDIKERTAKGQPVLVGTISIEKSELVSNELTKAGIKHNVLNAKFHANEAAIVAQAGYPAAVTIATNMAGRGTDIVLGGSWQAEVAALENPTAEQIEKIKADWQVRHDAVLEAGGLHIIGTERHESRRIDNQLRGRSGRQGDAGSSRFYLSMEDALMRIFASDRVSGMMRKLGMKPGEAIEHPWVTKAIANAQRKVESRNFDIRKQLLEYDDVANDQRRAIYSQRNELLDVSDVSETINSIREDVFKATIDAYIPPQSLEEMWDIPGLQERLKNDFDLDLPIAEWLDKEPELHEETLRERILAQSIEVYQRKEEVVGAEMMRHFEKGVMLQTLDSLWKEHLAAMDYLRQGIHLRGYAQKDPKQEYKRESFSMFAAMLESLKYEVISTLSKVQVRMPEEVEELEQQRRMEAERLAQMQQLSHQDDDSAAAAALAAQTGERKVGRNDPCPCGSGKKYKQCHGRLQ

Row | Structure (SMILES) | Percent Effect [1] [%] | Percent Effect [2] [%] | Percent Effect [3] [%] | Percent Effect [4] [%] | Percent Effect (Trypanosoma cruzi) [%] | Percent Effect [5] [%] | Percent Effect [6] [%] | Percent Effect (Homo sapiens) [%] | Percent Effect [7] [%] | Percent Effect [8] [%] | Percent Effect [9] [%]
1 | CC(=O)NCCNC(=O)c1cnc(-c2ccccc2)nc1 | -2.95 | 2.7 | 0.346 | 11.7 | -4.59 | 4.22 | 3.35 | 0.496 | 6.45 | 11.1 | -5.21
2 | Cc1nc(CN2C[C@@H]3CN(C(=O)c4cnccn4)C[C@@H]3C2)cs1 | -1.57 | 5.48 | 0.106 | 5.75 | -1.79 | -2.79 | 7.45 | 7.67 | 5.21 | 16.1 | -3.57
3 | O=C(c1ccc(F)c(F)c1)N1CCCC(Nc2ccc(F)cc2)C1 (configuration not stated) | -2.99 | -2.7 | -4.26 | 1.48 | 6.56 | -2.86 | 2.59 | 19.7 | 6.88 | 7.32 | -2.35
4 | CC(C(N)=O)S(=O)(=O)Cc1cc(Cl)c2c(c1)OCO2 (configuration not stated) | -0.171 | 15.8 | 1.18 | -10.6 | -3.83 | 7.91 | 6.51 | 7.44 | 5.42 | 13.6 | -7.99
5 | CC(=O)NCCNC(=O)CN1CCN(Cc2nccn2C)C(C)C1 (configuration not stated) | -6.92 | 0 | -3.67 | 14 | -0.836 | 0.185 | -2.87 | 0.801 | 7.92 | 6.1 | 10
6 | O=C(Cn1ccnc1)N1C[C@@H]2CC[C@H](Oc3ccccc3)[C@@H]2C1 | -4.17 | 9.46 | 7.42 | -4.28 | 2.77 | -1.16 | 16.2 | 12.3 | 3.23 | 11.7 | -11.8
7 | CCc1cc(NCCc2ccc(O)cc2)n2nccc2n1 | -0.557 | 5.48 | 93.2 | 6.39 | 2.35 | 25 | 9.58 | 46.2 | 3.23 | 15 | -4.87
8 | CCN1CCN(Cc2coc(-c3cccc(F)c3)n2)CC1 | -2.72 | 18.2 | -12.3 | -3.56 | 5.06 | -0.356 | 16.6 | -3.8 | 9.71 | 12.2 | -12
9 | O=c1c2cnc(N3CCCCC3)nc2ccn1-c1ccccc1 | -4.04 | 9.33 | -3.82 | -5.64 | 4.71 | -7.22 | 15 | 8.11 | 2.12 | 10.3 | -8.21
10 | c1ccc(CCN2CCOC(Cn3cccn3)C2)nc1 (configuration not stated) | -6.2 | 5.2 | -1.28 | 6.84 | 7.54 | 1.05 | 3.15 | 5.5 | 3.81 | 11.8 | -7.53
11 | CC(=O)NCCNC(=O)N(C)Cc1ccc2c(c1)OCCO2 | -3.01 | 0 | -0.74 | -6.13 | -4.92 | 6.1 | 1.79 | 7.44 | 4.95 | 13.4 | -1.92
12 | Cc1cc(C)cc(NC(=O)CN2CCCC(n3cncn3)C2)c1 (configuration not stated) | -3.62 | 8.11 | 1.86 | 6.56 | 8.08 | -1.66 | 1.44 | 3.59 | 2.97 | 15.8 | -2.91
13 | COCC(=O)N1Cc2cn(C)nc2C(COc2cccnc2)C1 (configuration not stated) | 1.2 | 15.6 | 0.672 | -9.95 | -0.493 | 7.1 | 10.4 | 35.1 | 1.06 | 6.41 | -9.03
14 | COc1ncccc1NC(=O)C1CC(=O)N(Cc2ccccn2)C1 (configuration not stated) | -1.71 | 10.5 | 4.85 | -1.28 | -4.97 | -2.37 | 22.3 | -2.21 | 4.25 | 13 | -2.98
15 | O=C(CN1CCc2ccccc21)Nc1ccc(OC(F)F)cc1 | -2 | 1.39 | 0.216 | 8.48 | -2.23 | 0.883 | 21.1 | 8.31 | 0 | -7.69 | 88.5
16 | Cc1nc(CN2CCc3ncnc(-c4ccc(F)cc4)c3CC2)cs1 | -3.21 | 10.8 | 5.22 | -0.105 | -1.66 | 9.87 | 18.4 | -9.45 | 5.41 | 17.9 | -0.896
17 | OC(COc1ccccc1)CN1CCC(c2ccn[nH]2)CC1 (configuration not stated) | -2.35 | 15.2 | -5.68 | 0.333 | -4.82 | 3.04 | 2.05 | -21.8 | 2.46 | 13.9 | -2.28
